Source: PubChem BioAssay AID504660 (National Center for Advancing Translational Sciences (NCATS), 2011)
In all, about 360,000 compounds went through this assay and about 3,700 (1%) were called active. The sample as a whole holds a higher share of actives than the screen did. A number with no mark means an inactive call. Cut-off read from the data, not from the text of the source: active = activation above about 30%; inactive = the rest.
Note: 0% is about no effect.

These molecules were tested against D(1A) dopamine receptor (Homo sapiens) (UniProt P21728) (assay: Allosteric Agonists of the Human D1 Dopamine Receptor: qHTS). Details: HEK293 T-REx D1 cells, calcium flux, agonist mode; at 2 µM; stronger effect = higher value.
Chain of D(1A) dopamine receptor (Homo sapiens) (P21728 whole entry, looked up): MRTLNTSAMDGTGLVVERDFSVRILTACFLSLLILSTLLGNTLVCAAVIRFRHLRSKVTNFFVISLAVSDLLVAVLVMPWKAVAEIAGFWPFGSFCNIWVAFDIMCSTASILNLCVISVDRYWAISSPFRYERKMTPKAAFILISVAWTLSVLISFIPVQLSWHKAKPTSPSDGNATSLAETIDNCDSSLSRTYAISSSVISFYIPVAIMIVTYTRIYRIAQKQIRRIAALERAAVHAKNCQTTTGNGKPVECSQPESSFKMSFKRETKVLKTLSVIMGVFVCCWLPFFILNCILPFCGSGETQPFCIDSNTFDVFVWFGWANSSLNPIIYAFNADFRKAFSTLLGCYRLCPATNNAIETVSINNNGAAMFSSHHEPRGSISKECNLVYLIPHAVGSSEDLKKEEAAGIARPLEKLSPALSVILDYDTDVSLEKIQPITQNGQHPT
Method in brief: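 Inducible HEK293 T-REx D1 cells, force-coupled to calcium signalling, were plated at 4000 cells/well with tetracycline and held overnight at 30 C. After no-wash calcium dye loading, compound-evoked calcium rise over 180 s flagged agonists.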
Molecule `CCC(=O)Nc1ccc2nc(SCC(=O)N3CCc4ccccc43)sc2c1` has an activation of 4.11%.
In the case of `CCOc1ccc2nc(N3CCCN(C(=O)Nc4ccccc4C)CC3)c(C#N)cc2c1`, the activation is reported as 32.7% (active).
For `Cc1c2cnn(-c3ccccc3)c(=O)c2c(C)n1CCCC(=O)N1CCN(C)CC1`, the activation was 0.261%.
With `COc1ccc(-c2nc3ccccc3s2)cc1NC(=O)COc1ccccc1C` the activation was -0.142%.
In the case of `COc1ccccc1Cn1c(CO)nc2ccccc21`, the activation is reported as 2.48%.
With `Cc1ccc(O)c(NC(=S)NC(=O)COc2ccc(Br)cc2)c1` the activation was 54.2% (active).
For `COc1c(C(=O)N2CCCC2)ccc2ccccc12`, the activation was 1.37%.
With `O=C(/C=C/c1ccc(OCc2c(F)cccc2Cl)cc1)N1CCOCC1` the activation was 59.7% (active).
With `CCCCN(CCCNC(=O)c1cc(Nc2ccccc2OC)nc2ccccc12)c1ccccc1` the activation was 0.606%.
In the case of `CCn1cc(C(=O)N2CCN(c3cc(Cl)ccc3C)CC2)c(=O)c2cc(S(=O)(=O)N3CCCC3)ccc21`, the activation is reported as -0.309%.
With `CCOC(=O)c1cc(NC(=O)SCC(=O)O)c(C)nc1C` the activation was 1.84%.
`Cn1c(=O)c(=O)n(C)c2cc(NC(=O)c3ccccc3Br)ccc21` was tested, and the activation was 0.667%.
`CC1=C(c2ccc(Cl)cc2)S(=O)(=O)N=C1N1CCN(c2cc(C)ccc2C)CC1` was tested, and the activation was 7.7%.
`Cc1cccc(NC(=O)CN(c2ccc(C(C)C)cc2)S(=O)(=O)c2c(C)nn(C)c2C)c1C` was tested, and the activation was 3.58%.
For `CCOC(=O)C1CCCN(C(=O)Cn2ncc3c(C)n(Cc4ccc(F)cc4)c(C)c3c2=O)C1` (centres undefined), the activation was 5.3%.
For `O=C(NCCCN1CCCCC1)c1ccc2c(c1)NC(=O)C(N1CCOCC1)S2` (centres undefined), the activation was 1.92%.
Molecule `COc1ccccc1-c1noc(-c2ccc(NCc3ccccc3)c([N+](=O)[O-])c2)n1` has an activation of -1.19%.
For `Cc1nn(C)cc1N1C(=O)c2cccc3c(N)ccc(c23)C1=O`, the activation was 244% (active).
With `c1ccc2c(c1)C(=NC1CCCCC1)NC2=NC1CCCCC1` the activation was 30.7% (active).
For `CCCOc1ccc(-c2c(C(=O)N/N=C/c3ccco3)nnn2-c2nonc2N)cc1`, the activation was 13.8%.
With `Cc1cccc(NC(=O)c2ccc3nc(C(C)C)oc3c2)c1C` the activation was 2.14%.
For `O=C(NCc1ccc2c(c1)CCN2C(=O)c1ccccc1)Nc1cc(F)ccc1F`, the activation was 2.32%.
With `COc1ccc(CC(=O)Nc2nnc3n2CCS3)cc1OC` the activation was 1.78%.
`CCCCCOc1ccc(CSC2=NCCN2)cc1[N+](=O)[O-]` was tested, and the activation was 42.9% (active).
Work on `O=C(COC(=O)Cc1ccccc1F)NCCc1ccccc1` yielded an activation of 2.43%.
`Cc1ccc2ccc3c(c2n1)NS(=O)(=O)c1ccccc1-3` showed an activation of -0.466%.
Molecule `COc1ccc(C)cc1NC(=O)C(OC(=O)c1cccc(S(=O)(=O)N(C)c2ccccc2)c1)c1ccccc1` (centres undefined) has an activation of 0.857%.
With `Cc1ccc(O)c(NC(=O)c2cc(-c3ccc(F)cc3)no2)c1` the activation was -1.3%.
For `O=C(NCc1ccccc1)c1cc(-c2cccc(Cl)c2)on1`, the activation was 3.77%.
Work on `O=C(CCOc1ccccc1)N(Cc1cccnc1)c1nc2ccc(Cl)cc2s1` yielded an activation of 2.39%.
`COc1cccc(N=C2SC(C(=O)Nc3cccc(Cl)c3)CC(=O)N2C)c1` (centres undefined) gave an activation of 25.2%.
For `CCN(Cc1ccccc1)C(=O)Cc1ccc(OC)c(S(=O)(=O)N2CCOCC2)c1`, the activation was 3.33%.
Molecule `CCCn1c2ccccc2c2cnn(CC(=O)N(C)c3ccccc3CC)c(=O)c21` has an activation of 0.732%.
For `COc1ccc(CN2CCC(n3nccc3NC(=O)CCCc3ccccc3)CC2)cc1C`, the activation was 37.7% (active).
For `O=C(NCCCN1CCOCC1)c1ccc2c(c1)N(Cc1cccc(F)c1)C(=O)c1ccccc1S2`, the activation was 37.5% (active).
Work on `CCc1ccc(NC(=O)Cn2c(=O)n(CCC(=O)NCc3ccc4c(c3)OCO4)c(=O)c3ccccc32)cc1` yielded an activation of -0.957%.
`Cc1cccc(-n2c(SCC(N)=O)nc3c(oc4ccccc43)c2=O)c1` gave an activation of -1.27%.
For `CN1CCN(C2(CNC(=O)COc3ccc(C(C)(C)C)cc3)CCCCC2)CC1`, the activation was 42.8% (active).
In the case of `CCC(C(=O)Nc1cccc(Cl)c1C)n1nc(-c2ccc(C)cc2)ccc1=O` (centres undefined), the activation is reported as 1.44%.
In the case of `Cc1ccc(S(=O)(=O)N2[C@@H](c3cccc(Cl)c3)C(C(=O)O)=CC[C@H]2c2ccc(Cl)c(Cl)c2)cc1`, the activation is reported as 43.2% (active).
Molecule `CN(C(=O)CSc1nnnn1-c1ccccc1)C1CCCCC1` has an activation of 0.493%.
Work on `O=C(c1cccnc1)N1CCN(S(=O)(=O)c2cccs2)CC1` yielded an activation of 1.36%.
`CC(C)(C)C(=O)/C(C#N)=C/c1ccc(O)cc1` gave an activation of 6.88%.
`Cc1cc(NC(=O)C2CCC(CNS(=O)(=O)c3ccc(Br)s3)CC2)ccc1Br` (centres undefined) gave an activation of 9.94%.
`CCOC(=O)c1ccc(NC(=O)CSc2nc3c([nH]c4ccccc43)c(=O)n2C)cc1` showed an activation of 0.658%.
`c1cnc(NC2C3CC4CC(C3)CC2C4)nc1` (centres undefined) showed an activation of 7%.
For `CCOc1ccccc1C(=O)NC1(C(F)(F)F)C(=O)Nc2c1c(=O)[nH]c(=O)n2-c1ccc(F)cc1` (centres undefined), the activation was 0.807%.
Molecule `O=C(Nc1cccc2cccnc12)C(F)(F)F` has an activation of 0.559%.
`Cc1ccc2nc(COc3cccc(NC(=O)Nc4ccc(C)c(Cl)c4)c3)cc(=O)n2c1` was tested, and the activation was -0.44%.
With `O=C(NCC(c1ccc2c(c1)OCO2)N1CCN(c2ccccc2)CC1)C(=O)Nc1ccccc1F` (centres undefined) the activation was 1.27%.
With `O=Cc1cn(-c2ccccc2)nc1-c1ccccn1` the activation was -0.0617%.
`O=C(N/N=C/c1sc(N2CCCCC2)nc1-c1cccs1)c1cccnc1` was tested, and the activation was 32.8% (active).
`CN(C)c1ccc(NC(=O)CSc2nc(-c3ccco3)cc(C(F)(F)F)n2)cc1` gave an activation of -0.482%.
Molecule `COc1ccc(-n2c(C)nc3c(cnn3-c3ccc(F)cc3)c2=O)cc1` has an activation of 9.13%.
